Rows were chosen to be rich in hits. Some 21% of all compounds tested hit in one or more screens of this group.
IL1B secr inh: inflammasome signaling inhibition, IL-1 beta readout; activity change, % at 57.5 µM; THP-1 LPS/ATP IL-1B secretion, AlphaLISA, 16 h; hits give low values; AID 743279; hit rate 4.7% among 360,000; in the data active means activity change below about -50%; inconclusive means mostly about -30% to -49%; further: on the % scale 0 is the no-effect control and ±100 the full control effect
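THP-1 cells pretreated 1 hr with compounds (up to 57.5 uM final), then stimulated with LPS (250 ng/mL final) plus ATP (1.25 mM final); secreted IL-1B measured by AlphaLISA after 16 hr, decreased signal indicating inhibition.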
DRD3 agonist: activates the human D3 dopamine receptor. hit rate 0.58% among 410,000. D3R DiscoveRx beta-arrestin cells, luminescence, 90 min. max activation, %. P35462; in the data active means max activation above about 30%; further: 0% is about no effect
Target sequence (P35462 whole entry, looked up): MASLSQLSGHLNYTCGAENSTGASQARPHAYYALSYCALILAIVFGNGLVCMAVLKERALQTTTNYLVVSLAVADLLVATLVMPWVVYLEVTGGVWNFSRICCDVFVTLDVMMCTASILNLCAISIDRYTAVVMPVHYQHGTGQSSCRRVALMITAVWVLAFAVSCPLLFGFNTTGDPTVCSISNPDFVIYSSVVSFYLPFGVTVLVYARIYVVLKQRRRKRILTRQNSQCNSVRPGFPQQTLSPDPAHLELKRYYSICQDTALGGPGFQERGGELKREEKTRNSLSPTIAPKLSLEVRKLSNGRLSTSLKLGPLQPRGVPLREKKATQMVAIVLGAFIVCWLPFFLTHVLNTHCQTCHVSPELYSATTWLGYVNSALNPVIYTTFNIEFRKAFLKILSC
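Agonist-mode cell screen: cells plated at 1500/well and incubated overnight at 37 °C, then exposed to library compounds for 90 min at 37 °C. Detection reagent was added for 30–60 min at room temperature, and luminescence was read.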
ClpP mod: qHTS Assay for Activators of ClpP. hit rate 1.9% among 340,000. Potency, µM (doses to about 57.5 µM), for inactives: at the top dose activity change, negative = active. purified B. subtilis ClpP, FRET peptide cleavage, 20 min. ATP-dependent Clp protease proteolytic subunit (Bacillus subtilis (strain 168)), P80244; active means well fitted falling curve with a large enough effect; inconclusive means small, poorly fitted or top-dose-only effect; inactive means no such curve, though single readings can be large or run the other way; further: potency means the concentration at half of the fitted maximal effect; the source files actives as falling curves though it sought activators and does not explain the sign; nearly all actives have a fitted effect of over 65% in size
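Buffer: 100 mM Tris/HCl pH8, 100 mM KCl, 0.05% low protease BSA, 2.5% glycerol, 0.01% Tween-20. ClpP 10 microg/mL final; 20 min RT; delta FRET normalized to ADEP and DMSO controls.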
DT40 TDP1 no CPT: qHTS for Inhibitors of human tyrosyl-DNA phosphodiesterase 1 (TDP1): qHTS in cells in absence of CPT; DT40 Tdp1-/- hTDP1 cells, no CPT, ATP luminescence, 48 h; Potency, µM (doses to about 46.2 µM), without a hit: top-dose activity change, negative = growth inhibition, most hits filed as inhibitors; hit rate 15% among 420,000; AID 686978, 2013; further: potency means the concentration at half of the fitted maximal effect; on the % scale 0 is the no-effect control and ±100 the full control effect; nearly all actives have a fitted effect of over 55% in size
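A cellular qHTS used chicken DT40 cells lacking endogenous Tdp1 but carrying stably transfected human TDP1. Compounds were applied without camptothecin, and cell growth kinetics were judged by ATP-dependent luminescence after ≥48 hr.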
DRD3 antagonist: D3 dopamine receptor (human) antagonism | P35462 | hit rate 2.5% among 360,000 | max response, negative = inhibition, % | D3R cells, DiscoveRx beta-arrestin luminescence, antagonist mode; hits give low values; in the data active means max response below about -50%; inconclusive means no clear call, values can overlap the other calls; further: on the % scale 0 is the no-effect control and ±100 the full control effect
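Cells plated overnight at 1500 cells/well, then exposed to library compounds with dopamine controls for 90 minutes at 37 degrees C. DiscoveRx reagent added for 30–60 minutes at room temperature; luminescence read, quantitative HTS format.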
DT40 TDP1 CPT: DT40-hTDP1 cell growth loss with CPT. hit rate 12% among 420,000. Potency, µM (doses to about 46.2 µM), inactives show at the top dose activity change, negative = growth inhibition, hits mostly inhibitors. chicken DT40 Tdp1-/-;hTDP1 cells + 20 nM CPT, ATP luminescence, 48 h; further: potency means the concentration at half of the fitted maximal effect; on the % scale 0 is the no-effect control and ±100 the full control effect; nearly all actives have a fitted effect of over 55% in size
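Chicken DT40 Tdp1-/- cells stably complemented with human TDP1 were seeded at 400 cells/well in medium containing 20 nM camptothecin, exposed to pin-transferred compounds, and grown at 37 °C for at least 48 hr. Viability was read as ATP luminescence.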
* hit, by the source's call; [ ] = another dose, or the depositor's remark. Unless noted, the call rests on the fitted dose curve; in most records, active means well fitted inhibition curve with a large enough effect; inconclusive means small, poorly fitted or top-dose-only effect; inactive means flat fitted curve, though single readings scatter.

For CCOC(=O)C1=C(CSc2nc3c(cc2C#N)CN(C)CC3)OC(N)=C(C#N)C1c1ccc(F)cc1 (stereo not drawn) the results were IL1B secr inh -1.5, DRD3 agonist -1.9, ClpP mod -1.0%, DT40 TDP1 no CPT inconclusive, DRD3 antagonist -14.3 and DT40 TDP1 CPT inconclusive.
CC1=Nc2cc(C(=O)NCCN3CCOCC3)ccc2Sc2c(C)ccc(C)c21 was read as IL1B secr inh 3.1, DRD3 agonist 2.1, ClpP mod 0.2%, DT40 TDP1 no CPT 13µM*, DRD3 antagonist -0.9 and DT40 TDP1 CPT 16.4µM*.
COc1ccccc1-c1nnc(SCC(=O)c2ccc(Cl)cc2)n1-c1ccccc1 was read as DRD3 agonist -3.3 and ClpP mod 0.6%.
For CCc1ccccc1NC(=O)C(C)n1c(=O)cc(C)c2c(C)nn(-c3ccccc3)c21 (stereo not drawn) the results were DRD3 agonist 7.2, ClpP mod -3.7%, DT40 TDP1 no CPT -0.9% and DT40 TDP1 CPT 0.1%.
Screening COc1ccc(C2c3c(n(C)c4ccccc34)C(=O)N2CC(=O)Nc2c(C)cc(C)cc2C)cc1 (stereo not drawn) returned DRD3 agonist 1.8, ClpP mod -2.8%, DT40 TDP1 no CPT inconclusive and DT40 TDP1 CPT inconclusive.
`CC(=O)NCc1ccc(C(=O)CCl)cc1` gave IL1B secr inh -101.6*, DRD3 agonist -4.9, DT40 TDP1 no CPT inconclusive, DRD3 antagonist -28.1 and DT40 TDP1 CPT 4.11µM*.
Screening COc1ccc2c(c1)c(CC(=O)Nc1nnc(C3CC3)s1)c(C)n2C(=O)c1ccc(Cl)cc1 returned IL1B secr inh 5.6, DRD3 agonist 54.1*, DT40 TDP1 no CPT 8.2µM*, DRD3 antagonist 79.2 and DT40 TDP1 CPT 14.6µM*.
`CC1CN(CCS(=O)(=O)c2cc(Cl)ccc2Cl)CC(C)O1` (stereo not drawn) gave IL1B secr inh -102.6*, DRD3 agonist -13.0, DT40 TDP1 no CPT inconclusive, DRD3 antagonist -0.1 and DT40 TDP1 CPT inconclusive.
`COc1cc(/C=N/n2c(C)nc3ccccc3c2=O)ccc1O` gave IL1B secr inh -25.5, DRD3 agonist 0.4, ClpP mod -1.1%, DT40 TDP1 no CPT -2.8%, DRD3 antagonist 19.2 and DT40 TDP1 CPT -14.8%.
`COc1ccc(OC)c(N(CC(=O)NCCSCc2ccco2)S(=O)(=O)c2ccc(OC)c(OC)c2)c1` gave IL1B secr inh 17.5, DRD3 agonist 2.4, ClpP mod 1.6%, DT40 TDP1 no CPT 16.4µM*, DRD3 antagonist 11.2 and DT40 TDP1 CPT 13µM*.
`Cc1nnc(N/N=C/c2c[nH]c3ccccc23)[nH]c1=O` gave IL1B secr inh 0.0, DRD3 agonist -9.3, ClpP mod -0.8%, DT40 TDP1 no CPT 1.4%, DRD3 antagonist -18.2 and DT40 TDP1 CPT inconclusive.
`N#CCn1cnc2c(oc3ccccc32)c1=O` gave IL1B secr inh -1.8, DRD3 agonist 2.8, ClpP mod 0.9%, DT40 TDP1 no CPT -13.2%, DRD3 antagonist -8.4 and DT40 TDP1 CPT 21.5%.
Screening COC(=O)c1ccccc1NC(=O)Nc1ccc(C(=O)N2CCCC2)cc1 returned IL1B secr inh 11.8, DRD3 agonist 19.4, ClpP mod inconclusive, DT40 TDP1 no CPT -19.3%, DRD3 antagonist 26.7 and DT40 TDP1 CPT -3.4%.
For O=C1CN(C(=O)COC(=O)[C@@H]2CCCN2S(=O)(=O)c2ccc(Cl)cc2)c2ccccc2N1 the results were IL1B secr inh -8.9, DRD3 agonist -1.2, ClpP mod -1.5%, DT40 TDP1 no CPT -27.8%, DRD3 antagonist -13.0 and DT40 TDP1 CPT -40.3%.

High-throughput results deposited in PubChem by National Center for Advancing Translational Sciences (NCATS).
